Here are results for 40 molecules from PubChem BioAssay (NCATS).

Results filed as inconclusive are left out. Entries that show only a call come without a potency. Calls of active or inactive are those of the source. The call rests on the fitted dose curve; in most records, active means well fitted inhibition curve with a large enough effect; inconclusive means small, poorly fitted or top-dose-only effect; inactive means flat fitted curve, though single readings scatter.
Potency means the concentration at half of the fitted maximal effect.

The test system of the assay is CP203. The assay can be described thus: qHTS profiling for inhibitors of Plasmodium falciparum proliferation (AID 504749). Further: nearly all actives have a fitted effect of over 60% in size. The conditions noted are these: P. falciparum in erythrocytes, SYBR Green DNA, 72 h; series mostly up to 28.7 µM. The text has this: NIH National Institute of Allergy and Infectious Diseases [NIAID] NIH Chemical Genomics Center [NCGC] MLPCN Grant: None Assay Provider: Xinzhuan Su, NIAID NCGC Assay Overview: Plasmodium falciparum is a virulent malarial parasite that kills 1-2 million people worldwide each year. Transmitted by mosquitoes, the sporozoite form of the parasite enters the blood stream to infect hepatocytes, where they become merozoites that infect red blood cells (erythrocytes). Within erythrocytes, merozoites begin a […] cycle of growth and division, after which the parasite is released to infect new red blood cells. Gametocytes, which form within erythrocytes as well, circulate in the bloodstream and are ingested by the mosquito, thereby completing the life cycle. To profile malarial isolates for differential chemical responses and to identify inhibitors of malarial growth, an assay that measures P. falciparum growth and replication within erythrocytes was employed. This assay uses a DNA binding fluorescent dye (SYBR Green) to detect parasite DNA following cell lysis. Because mature erythrocytes lack DNA, only Plasmodium-derived DNA is detected.
NCGC Assay Protocol Summary: The SYBR Green viability assay was adapted from a method described previously (Plouffe et al., 2008). For screening 3 ul culture medium was dispensed into 1536 well black clear bottom plates (Aurora Biotechnologies) using a Multidrop Combi (Thermo Fisher Scientific Inc.), 23 nL compounds in DMSO were added by a pin tool (Kalypsys), and 5 ul of erythrocytes infected with P. falciparum (0.3% parasitemia, 2.5% hematocrit final concentration) were added. The plates were incubated at 37 C in a humidified incubator in 5% CO2 for 72 h, and 2 ul lysis buffer (20 mM Tris HCl, 10 mM EDTA, 0.16% saponin, 1.6% triton X, 10X SYBR Green I supplied as 10,000X […] by Invitrogen) was added to each well. The plates were mixed for 25 sec with gentle shaking and incubated overnight at room temperature in the dark. The following morning, fluorescence intensity at 485(14) nm excitation and 535(25) nm emission wavelengths was measured on an EnVision (Perkin Elmer) plate reader. Plate reads were normalized relative to the control inhibitor (0.29 uM artemisinin) and vehicle (DMSO) wells present on each plate and then corrected by an algorithm using vehicle-only control plates at the beginning and end of the compound plate stack.
Background: Quantitative high-throughput screening tests each substance at several concentrations.
In the case of `O=C(O)CN1C(=O)c2cccc3cccc(c23)C1=O`, the Potency entry was “inactive”.
Turning to `CCCn1cnc2c1c(=O)n(CCCCC(C)=O)c(=O)n2C`, the Potency entry is “inactive”.
With `CC(=O)NC(Cc1ccccc1)C(=O)O` (stereo not given), the Potency entry is “inactive”.
Then `Cc1cccc(C)c1NC(=O)CN(CC(=O)O)CC(=O)O`, with “inactive”.
On to `COc1ccc2[nH]c(S(=O)Cc3ncc(C)c(OC)c3C)nc2n1` (stereo not given), for which the Potency entry was “inactive”.
Then `COc1cc(C)c(Cc2cnc(N)nc2N)cc1OC`, with “inactive”; and `CCCCCCCCCCCCCCCCCCOCC(O)CO` (stereo not given), with “inactive”; and `[O-][n+]1cccc(CO)c1`, with “inactive”.
Then `Nc1ncnc2c1ncn2[C@@H]1O[C@H](CO)[C@@H](O)[C@H]1O`, with “inactive”; and `O=c1[nH]c(=O)c2[nH]c(=O)[nH]c2[nH]1`, with “inactive”; and `C=Cc1c(C)c2cc3[nH]c(cc4nc(cc5nc(cc1[nH]2)C(C)=C5CCC(=O)O)C(CCC(=O)O)=C4C)c(C)c3C=C`, with “inactive”.
Under `N[C@@H](CSCCCO)C(=O)O` stands “inactive”; under `CC(C)(C)NCC(O)COc1ccc(NC(=O)NC2CCCCC2)cc1` (stereo not given), “inactive”.
Take `Cc1ccc(C(C)C)cc2c(C)ccc1-2`: the Potency entry was “inactive”.
Consider `CC(=O)Nc1ccc(/C=N/NC(N)=S)cc1`, for which the Potency entry was “inactive”.
In the case of `Nc1nc2c(ncn2CCC(CO)CO)c(=O)[nH]1`, the Potency entry was “inactive”.
Under `COc1cc(C(=O)N2CCOCC2)cc(OC)c1OC` stands “inactive”.
For `CC1=C(CC(=O)O)c2cc(F)ccc2/C1=C\c1ccc(S(C)=O)cc1` (stereo not given), the Potency result was “inactive”.
`O=C1NS(=O)(=O)c2ccccc21`: the Potency result was “inactive”.
Under `CCCCCCCCCCCCOS(=O)(=O)O` stands “inactive”; under `O=S(=O)(O)c1cc(I)c(O)c2ncccc12`, “inactive”; under `CCCCC(CC)COC(=O)c1ccccc1O` (stereo not given), “inactive”.
Then `O=C(CCCN1CCN(c2ccccn2)CC1)c1ccc(F)cc1`, with “inactive”; and `CCOC(=O)c1ccc(O)cc1`, with “inactive”; and `C[C@@H]1CN(c2c(F)c(F)c3c(=O)c(C(=O)O)cn(C4CC4)c3c2F)C[C@H](C)N1`, with “inactive”.
Under `[Cl][In]([Cl])[Cl]` stands “inactive”.
`CC1=C(/C=C/C(C)=C/C=C/C(C)=C/C(=O)O)C(C)(C)CCC1`: the Potency entry is “inactive”.
Consider `CCCCN(CCCC)CCCOC(=O)c1ccc(N)cc1`, for which the Potency result was “inactive”.
As for `O=C1O[C@H]([C@@H](O)CO)C(O)=C1O`, the Potency entry is “inactive”.
On to `CC(C)(C)C(=O)C(Oc1ccc(Cl)cc1)n1ccnc1` (stereo not given), for which the Potency is 13.5 µM (active).
Under `CC(=O)Oc1ccc(C2(c3ccc(OC(C)=O)cc3)C(=O)Nc3ccccc32)cc1` stands “inactive”; under `CCCCc1ncc(/C=C(\Cc2cccs2)C(=O)O)n1Cc1ccc(C(=O)O)cc1`, “inactive”; under `Cn1c(=O)c2c(ncn2CC2OCCO2)n(C)c1=O`, “inactive”.
For `O=C1c2c(O)cccc2Cc2cccc(O)c21`, the Potency entry was “inactive”.
Under `COC(=O)C1=C(C)NC(C)=C(C(=O)OC)C1c1ccccc1[N+](=O)[O-]` stands “inactive”; under `Cc1cc(O)cc2c1O[C@](C)(CCC[C@H](C)CCC[C@H](C)CCCC(C)C)CC2`, “inactive”.
Then `NC(=O)NC(=O)Cc1ccccc1`, with “inactive”; and `O=C1NC(=O)[C@@]2(CCOc3ccc(F)cc32)N1`, with “inactive”; and `Nc1ccc(S(=O)(=O)Nc2ccc(Cl)nn2)cc1`, with “inactive”.
Under `COc1cc2[nH]c(=O)[nH]c(=O)c2cc1OC` stands “inactive”.
